Screening results deposited in PubChem by The Scripps Research Institute Molecular Screening Center.
hgDAF-12 ag = agonists of H. glycines DAF-12 nuclear receptor; 370,000 tested, 1.8% active; activation, % at 6.8 µM; HEK293 GAL4-hgDAF12 UAS-luciferase reporter, agonist luminescence; normalized to butyrate control;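 active means activation above a cutoff set at the mean of all screened compounds plus 3 SD, cut at about 10% in these data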;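 further: 0% = DMSO wells and 100% = sodium butyrate wells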
ssDAF12 agonist = S. stercoralis DAF-12 activation, primary screen; 370,000 tested, 1% active; activation, % at 6.8 µM; HEK293 ssDAF-12/GRIP1 lit1-tk-luc reporter, luminescence; % of 3 µM dafachronic acid response;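 active means activation above the mean over all tested compounds plus 3 SD, cut at about 0.9% in these data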;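 further: 0% = DMSO-only wells and 100% = 3 µM delta7-dafachronic acid wells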
DAX1 inh-1 = inhibits human nuclear receptor DAX1; P51843; HEK293 Gal4-DAX1 luciferase reporter, luminescence; inhibition, % at 6.75 µM; 340,000 tested, 0.99% active; AID 504766;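 active means inhibition above the mean over all tested compounds plus 3 SD, cut at about 4.2% in these data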;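 further: 0% = DAX1-transfected cells with DMSO and 100% = empty-vector control cells with DMSO; inhibition shows as a rise in luminescence from relieved DAX1 repression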
Target sequence (P51843 207-470 limits assumed): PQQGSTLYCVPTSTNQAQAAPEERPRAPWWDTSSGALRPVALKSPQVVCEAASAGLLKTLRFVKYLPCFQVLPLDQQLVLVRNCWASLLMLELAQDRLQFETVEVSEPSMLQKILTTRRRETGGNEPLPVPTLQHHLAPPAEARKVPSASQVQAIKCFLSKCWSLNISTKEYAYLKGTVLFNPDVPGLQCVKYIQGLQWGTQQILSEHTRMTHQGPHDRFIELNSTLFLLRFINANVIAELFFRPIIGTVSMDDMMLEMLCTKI
hcDAF-12 act = activators of H. contortus DAF-12 nuclear receptor; 370,000 tested, 1.4% active; HEK293 hcDAF-12 lit1-tk-luc reporter, luminescence; 0% DMSO, 100% Δ7-dafachronic acid; activation, % at 6.8 µM;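 active means activation above the mean of all tested compounds plus 3 SD, cut at about 5.5% in these data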;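 further: 100% = response to 3 µM Δ7-dafachronic acid high control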
DAX1 inh-2 = DAX1 (NR0B1) inhibition, primary screen. inhibition, % at 6.8 µM. HEK293T StAR-luciferase reporter, SF-1/DAX-1 repression relief. 370,000 tested, 1.1% active;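 active means inhibition above the mean over all tested compounds plus 3 SD, cut at about 3.6% in these data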;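 further: 0% = DAX-1 cells with DMSO and 100% = cells lacking DAX-1 with DMSO; higher inhibition means more luminescence from relief of DAX-1 repression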
* hit, by the source's call. Most compounds without a hit are left out; they make up all but 4.1% or so of the library.

`Cn1c(CNc2nc3ccccc3n2C)nc2ccccc21` gave hgDAF-12 ag 11*, ssDAF12 agonist 0, DAX1 inh-1 0, hcDAF-12 act 3 and DAX1 inh-2 2.
For O=C(Nc1ccc2c(c1)OCO2)c1cc(-c2ccccc2Cl)on1 the results were hgDAF-12 ag 7, ssDAF12 agonist -1, DAX1 inh-1 1, hcDAF-12 act 2 and DAX1 inh-2 1.
Screening Cc1cc(-c2ccc(F)cc2)n2ncc(-c3ccccc3)c2n1 returned hgDAF-12 ag -9, ssDAF12 agonist -1, hcDAF-12 act -3 and DAX1 inh-2 -2.
For O=S(=O)(c1ccc2nnn(OCc3ccccc3)c2c1)N1CCOCC1 the results were hgDAF-12 ag 0, ssDAF12 agonist -1, DAX1 inh-1 0, hcDAF-12 act -2 and DAX1 inh-2 1.
Screening O=C(CNC(=O)c1cccs1)c1ccc([N+](=O)[O-])cc1 returned hgDAF-12 ag 4, ssDAF12 agonist -1, DAX1 inh-1 1, hcDAF-12 act 1 and DAX1 inh-2 2.
CCOC(=O)CC[C@@H]1CC[C@]2(CCCN(S(=O)(=O)C3CCCCC3)C2)O1 was read as hgDAF-12 ag -2, ssDAF12 agonist -1, hcDAF-12 act -1 and DAX1 inh-2 0.
Cc1ccc(-c2nc(C3CCCN(S(=O)(=O)c4ccccc4)C3)no2)cc1 (centres undefined) was read as hgDAF-12 ag 0, ssDAF12 agonist -1, hcDAF-12 act -3 and DAX1 inh-2 0.
Screening Cc1ccnc(NC(=O)Nc2ccc3c(c2)N(C)C(=O)CS3)c1 returned hgDAF-12 ag 10*, ssDAF12 agonist -1, DAX1 inh-1 -1, hcDAF-12 act 0 and DAX1 inh-2 2.
Screening CCOc1ccc(-n2c(SCC(=O)Nc3ccc(S(=O)(=O)Nc4cc(C)nc(C)n4)cc3)nnc2-c2ccc(OC)cc2)cc1 returned hgDAF-12 ag -1, ssDAF12 agonist -1, hcDAF-12 act -3 and DAX1 inh-2 -1.
Screening CCOC(=O)C1CCN(C(=O)c2cc3c(ccc4ccccc43)o2)CC1 returned hgDAF-12 ag 5, ssDAF12 agonist -1, DAX1 inh-1 1, hcDAF-12 act 2 and DAX1 inh-2 4.1*.
For Nc1ccc2nc(SCc3ccccc3F)sc2c1 the results were hgDAF-12 ag 8, ssDAF12 agonist 1.0*, DAX1 inh-1 3, hcDAF-12 act 5 and DAX1 inh-2 0.
For Nc1cc(=O)[nH]c(SCCNS(=O)(=O)c2ccccc2)n1 the results were hgDAF-12 ag 3, ssDAF12 agonist 0.9*, DAX1 inh-1 -2, hcDAF-12 act 3 and DAX1 inh-2 0.
For O=C(NNC(=O)c1ccccc1O)c1ccc(Br)cc1 the results were hgDAF-12 ag 5, ssDAF12 agonist -1, DAX1 inh-1 7.4*, hcDAF-12 act -1 and DAX1 inh-2 0.
Screening COc1ccc(S[C@]2(C(=O)N3CCN(C(C)=O)CC3)CC(=O)N(S(=O)(=O)c3ccc(F)cc3)[C@@H]2c2ccc(OC)cc2)cc1 returned hgDAF-12 ag 1, ssDAF12 agonist -2, hcDAF-12 act -1 and DAX1 inh-2 -2.
For CCOC(=O)CC[C@@]1(C(=O)OCC)C[C@@H](CC(=O)N2CCN(C(=O)c3ccco3)CC2)C(=O)N2CCCC=C21 the results were hgDAF-12 ag -1, ssDAF12 agonist -1, hcDAF-12 act 1 and DAX1 inh-2 0.
Screening Cc1ccc(NCc2n[nH]c(=S)n2-c2cccc(Cl)c2)cc1 returned hgDAF-12 ag 0, ssDAF12 agonist -1, DAX1 inh-1 4.5*, hcDAF-12 act -1 and DAX1 inh-2 0.
`O=[N+]([O-])c1ccc(O)c(/C=N/n2cnnc2)c1` gave hgDAF-12 ag 0, ssDAF12 agonist -1, DAX1 inh-1 5.1*, hcDAF-12 act -1 and DAX1 inh-2 1.
For O=[N+]([O-])c1ccc(Nc2ccc(Cl)cc2)nc1 the results were hgDAF-12 ag 7, ssDAF12 agonist -2, hcDAF-12 act 0 and DAX1 inh-2 0.
`CN1CCN(c2ccc3c(c2)Oc2ccccc2CN(Cc2cn(Cc4ccc(F)cc4)nn2)S3(=O)=O)CC1` gave hgDAF-12 ag -1, ssDAF12 agonist 0, hcDAF-12 act 1 and DAX1 inh-2 -1.
For O=C(NCCCn1ccnc1)c1cc(-c2cccc(O)c2)on1 the results were hgDAF-12 ag 10, ssDAF12 agonist 0, DAX1 inh-1 4.7*, hcDAF-12 act 1 and DAX1 inh-2 1.
For O=C(NCc1ccco1)OC1CCC12CCC(c1ccccc1)CC2 (centres undefined) the results were hgDAF-12 ag 2, ssDAF12 agonist -1 and hcDAF-12 act -1.
`CN=c1scc(-c2ccco2)n1/N=C/c1ccc(O)c(O)c1` gave hgDAF-12 ag 17*, ssDAF12 agonist 0, DAX1 inh-1 -1, hcDAF-12 act 8.4* and DAX1 inh-2 2.
O=C1Cn2nnc(-c3ccccc3)c2C2c3cc(Br)ccc3CCN12 (centres undefined) was read as hgDAF-12 ag 1, ssDAF12 agonist 0, hcDAF-12 act 0 and DAX1 inh-2 0.
For COc1cccc(-c2cc3nc(-c4ccco4)cc(N4CCN(C(C)=O)CC4)n3n2)c1 the results were hgDAF-12 ag -2, ssDAF12 agonist -2 and hcDAF-12 act -3.
`Cc1ccc(NS(=O)(=O)c2ccc(Cl)c(C(=O)Nc3cccc(C(=O)O)c3)c2)cc1` gave hgDAF-12 ag 2, ssDAF12 agonist 0, DAX1 inh-1 5.4*, hcDAF-12 act -1 and DAX1 inh-2 0.
For O=C(N/N=C\c1ccc(Oc2ccccc2)cc1)c1csnn1 the results were hgDAF-12 ag 11*, ssDAF12 agonist 0, DAX1 inh-1 5.4*, hcDAF-12 act 1 and DAX1 inh-2 2.
Screening O=C1CSC(=S)N1N=Cc1c(O)ccc2ccccc12 returned hgDAF-12 ag 4, ssDAF12 agonist 1.0*, DAX1 inh-1 3, hcDAF-12 act 4 and DAX1 inh-2 2.
For CC1CCCCC1NC(=O)c1cc(Cl)nc2ccccc12 (centres undefined) the results were hgDAF-12 ag 5, ssDAF12 agonist 1.4*, DAX1 inh-1 2, hcDAF-12 act 3 and DAX1 inh-2 2.
CCOC(=O)CC[C@@H]1CC[C@]2(CCCN(C(=O)c3ccco3)C2)O1 was read as hgDAF-12 ag -2, ssDAF12 agonist -1, hcDAF-12 act -2 and DAX1 inh-2 0.
Cc1cccc(/C=N\NC(=O)c2csnn2)c1 was read as hgDAF-12 ag 9, ssDAF12 agonist 0, DAX1 inh-1 1, hcDAF-12 act 5 and DAX1 inh-2 2.
